From PubChem BioAssay AID588493 (Sanford-Burnham Center for Chemical Genomics, 2011)
In all, about 360,000 compounds went through this assay and about 2,100 (0.58%) were called active. This is one part of a sample in which actives are shown more often than they occur.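 How the source made its calls: active means inhibition at 20 µM, scaled to each plate's controls, above about 33% (limit read from the data); inactive means the rest.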

target: 26S proteasome non-ATPase regulatory subunit 14 (Homo sapiens) (UniProt O00487); experiment: Rpn11 (PSMD14) deubiquitinase inhibitors, primary screen, biochemical, fluorescence polarization, uHTS (AID 588493); conditions: human 26S proteasome, Ub4-pepOG fluorescence polarization; at 20 µM; hits give high values; 20S core pre-blocked with epoxomicin
Sequence (O00487 whole entry, looked up): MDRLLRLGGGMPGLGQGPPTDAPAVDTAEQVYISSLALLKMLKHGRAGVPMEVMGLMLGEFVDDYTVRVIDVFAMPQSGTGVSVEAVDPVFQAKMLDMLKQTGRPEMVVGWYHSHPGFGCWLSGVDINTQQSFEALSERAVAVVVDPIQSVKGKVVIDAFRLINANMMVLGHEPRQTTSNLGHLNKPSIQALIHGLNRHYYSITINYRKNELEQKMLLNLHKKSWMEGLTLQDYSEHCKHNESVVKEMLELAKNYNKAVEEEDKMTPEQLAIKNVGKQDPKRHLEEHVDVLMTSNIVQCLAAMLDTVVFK

| Compound | inhibition |
| --- | --- |
| Cc1cc[n+](-c2[nH]c(=O)sc2/C=N/NC(=O)c2ccccc2[O-])cc1C | -29.4% (inactive) |
| CCC(=O)Nc1ccc2nc(C)n(Cc3ccccc3Cl)c(=O)c2c1 | -7.7% (inactive) |
| Cc1ccc(/C=N/NC(=O)CSc2nc3ccccc3o2)cc1 | 1% (inactive) |
| CC1(c2ccccc2)NC(=O)N(CC(=O)N2CC(=O)Nc3ccccc32)C1=O (configuration not stated) | -0.8% (inactive) |
| CCn1c(Cc2ccc(OC)cc2)nnc1SCC(=O)Nc1ccc(N2CCOCC2)cc1 | 5% (inactive) |
| O=c1c2ccccc2ncn1CCc1ccncc1 | 1.2% (inactive) |
| CCOc1ccc(-n2c(O)c(/C=N/Nc3nnc(C)c(=O)[nH]3)c3ccccc3c2=O)cc1 | 36.2% (active) |
| Cc1cccc(OCCC(=O)Nc2cc(S(=O)(=O)N3CCCCC3)ccc2N2CCOCC2)c1 | 2% (inactive) |
| COC(=O)[C@]1(C)CCC[C@@]2(C)C3CC[C@]4(OC(C)=O)C[C@@]3(CCC21)CC4=NO (some centres not stated) | 0.3% (inactive) |
| Cc1cc2c(cc1C)N1C(=O)c3cc4ccccc4cc3NC(=O)C1C(=O)N2 (configuration not stated) | 7% (inactive) |
| C=CCn1c(-c2ccccc2OCC)n[nH]c1=S | -4.4% (inactive) |
| C=CCn1c(SCC(=O)NCc2ccccc2)nnc1-c1cc(Br)ccc1O | 37.3% (active) |
| COc1cccc(NC(=O)CC(c2ccc(OC(C)C)cc2)c2ccccc2OC)c1 (configuration not stated) | -1.6% (inactive) |
| Cc1c(CCC(=O)N[C@@H](CC(C)C)C(=O)O)c(=O)oc2c(C)c3oc4c(c3cc12)CCCC4 | -8.5% (inactive) |
| Cn1c2ccc(F)cc2c2nnc(NN)nc21 | 5.1% (inactive) |
| Cc1c(NC(=O)CSc2cccc3cccnc23)c(=O)n(-c2ccccc2)n1C | 48.6% (active) |
| CC(C)CC(O)C1CCN(C(=O)CCc2nnc(-c3ccc4c(c3)OCO4)o2)CC1 (configuration not stated) | -1.9% (inactive) |
| CCCCc1nnc(NC(=O)CS(=O)(=O)Cc2ccccc2)s1 | 5.2% (inactive) |
| COc1ccc(C2N=C(N)N=C(N)N2c2ccccc2)cc1OC (configuration not stated) | 6% (inactive) |
| O=C(COc1cccc(F)c1)Oc1ccc(C(=O)c2ccccc2)cc1 | 43% (active) |
| Cc1sc2nc(COC(=O)C(NC(=O)c3ccc(Cl)cc3Cl)C(C)C)[nH]c(=O)c2c1C (configuration not stated) | 56.9% (active) |
| CN1CCNC(=O)C1CC(=O)N1CC=C(c2ccc(F)cc2)CC1 (configuration not stated) | -2.3% (inactive) |

| Compound | inhibition |
| --- | --- |
| O=C(CSc1nc2ccccc2c(=O)[nH]1)Nc1nc(-c2ccc(Br)cc2)cs1 | 132% (active) |
| COc1cccc(NC(=O)C2(C)CCN2C(=O)CCC2CCCC2)c1 (configuration not stated) | -22.2% (inactive) |
| Cc1ccc(S(=O)(=O)N2[C@@H](c3ccc(Br)cc3)C(C(=O)O)=C[C@H]2CC2CCCC2)cc1 | 14.1% (inactive) |
| O=S(=O)(c1cccc(S(=O)(=O)N2CCC(n3nnc4ccccc43)CC2)c1)N1CCCCC1 | 4.9% (inactive) |
| Nc1nonc1-n1nnc(C(=O)N/N=C/c2cc(Br)ccc2O)c1CSC1=NCCS1 | 43.6% (active) |
| CCOC(=O)C1(Cc2cccc(OC)c2)CCCN(C(=O)CCSC)C1 (configuration not stated) | 5.4% (inactive) |
| CC1(C)C(C=C(Cl)Cl)C1C(=O)N(Cc1ccc(Cl)cc1)C1CCS(=O)(=O)C1 (configuration not stated) | -6.8% (inactive) |
| CCCOC(=O)c1ccc(N2C(=O)c3ccccc3C2=O)cc1 | 0.9% (inactive) |
| CC(=O)N(O)CCCCCNC(=O)CCC(=O)N(O)CCCCCNC(=O)CCC(=O)N(O)CCCCCNC(=O)CCC(=O)O | -7% (inactive) |
| COc1ccc2[nH]c(=O)c(CNc3ccc(C)c(C)c3)cc2c1 | -2.9% (inactive) |
| CCc1ccc(-c2cc(C(=O)NCc3ccco3)c3ccccc3n2)s1 | 40.1% (active) |
| CSc1ccccc1NC(=O)C(C)N1C(=O)c2ccccc2S1(=O)=O (configuration not stated) | -7.1% (inactive) |
| CC(=O)c1sc(NC(=O)C2=NN(c3ccccc3)C(=O)CC2)nc1C | 1.1% (inactive) |
| Cc1c(N=Nc2ccc(N(C)C)cc2)c(=O)n(-c2ccccc2)n1C | 67.4% (active) |
| C=CCn1c(=S)[nH]c2scc(-c3ccco3)c2c1=O | 48.1% (active) |
| COC(=O)CCSc1cc([N+](=O)[O-])cc2c1c(C1OCCS1)nn2-c1ccccc1 (configuration not stated) | 14% (inactive) |
| O=C(CCN1CCN(C/C=C/c2ccccc2)CC1)Nc1cccc(F)c1 | 2.3% (inactive) |
| CCc1noc(C)c1C(=O)N1CCN(S(=O)(=O)c2cccc(C(F)(F)F)c2)CC1 | 0% (inactive) |
| CCc1ccc(NC(=O)CS(=O)CC(=O)NCCCc2ccccc2)cc1 (configuration not stated) | 43.6% (active) |
| COCCCNC(=S)NCCNc1nc2cc(C)c(C)cc2cc1C#N | -1.6% (inactive) |
| CC(=O)CSc1nc(CCc2ccccc2)c(C#N)c(=O)[nH]1 | -4.6% (inactive) |
| COCCCN1C(=O)c2ccc(C(=O)OCC(=O)NCc3ccccc3OC)cc2C1=O | 3.9% (inactive) |

| Compound | inhibition |
| --- | --- |
| CCOc1cc(NC(=O)c2ccccc2C(=O)O)c(OCC)cc1NC(=O)c1ccccc1F | 1.8% (inactive) |
| Cc1nc2nc(COc3ccccc3)[nH]n2c(=O)c1C | 3.7% (inactive) |
| CCN(C(=O)COc1ccc(C(=O)c2ccccc2)cc1)c1ccccc1 | -0.2% (inactive) |
| CCCCN(C(=O)c1ccc(C)o1)c1c(N)n(CCCC)c(=O)[nH]c1=O | -3.8% (inactive) |
| COc1ccc(NC(=O)CNC(=O)Cn2ccc3ccccc3c2=O)c(OC)c1 | -3.8% (inactive) |
| Cc1cccc(NC(=O)CSc2nnc(CCNC(=O)OC(C)(C)C)o2)c1C | -2.3% (inactive) |
| CCCCc1nc(NCCN)c(C#N)c2c1CSC(C)(C)C2 | 0.8% (inactive) |
| O=C(Nc1cccc(Cl)c1)c1cc(S(=O)(=O)N2CCCCC2)c[nH]1 | 3.9% (inactive) |
| COc1ccc2[nH]c3c(C)c4cc[n+](C)cc4c(C)c3c2c1 | 88.8% (active) |
| Cc1ccc(NC(=O)COc2ccc(/C=N\NC(=O)c3cccnc3)cc2)cc1C | 91% (active) |
| CC(C)=C(NC(=O)c1ccco1)C(=O)NCCc1nc2ccccc2[nH]1 | -7.6% (inactive) |
| C=CCn1c(SCC(=O)NC(=O)Cc2ccccc2)nc2ccccc2c1=O | 0.5% (inactive) |
| COc1ccc(NC(=O)CN(C)C(=O)c2cc(C)oc2C)cc1 | -18.9% (inactive) |
| Cc1ccsc1/C=C1\SC(N2CCOCC2)=NC1=O | -7.5% (inactive) |
| CSc1nccc(NC(=O)c2ccc(C(C)(C)C)cc2)n1 | 0.3% (inactive) |
| O=C(Nc1c[nH]c(=O)[nH]c1=O)OCc1ccccc1 | -11.5% (inactive) |
| O=C(c1ccc2c(c1)N(Cc1ccc(F)cc1)C(=O)CS2)N1CCOCC1 | 1.1% (inactive) |
| CCc1ccc2[nH]c(=O)c(Cc3ccccc3)c(O)c2c1 | -4.6% (inactive) |
| COc1ccc(Cc2cc(-c3ccc(F)cc3)n[nH]c2=O)cc1 | -2% (inactive) |
| O=C1CSC(=S)N1/N=C/c1ccc(O)c([N+](=O)[O-])c1 | 48.1% (active) |
| COC(=O)c1c(CCl)noc1C(=O)NC(C)C | -0.8% (inactive) |
| Cc1c(C=O)n(C)n(-c2ccccc2)c1=O | 8.1% (inactive) |

| Compound | inhibition |
| --- | --- |
| COc1ccc(-c2ccnc(SCC(=O)N3CCOCC3)n2)cc1 | -4% (inactive) |
| Cc1nc2ccc(NC(=O)C3CCCCC3)cc2s1 | -1.1% (inactive) |
| CCC(=O)N1CCC(C(N)=O)(N2CCCCC2)CC1 | -4.7% (inactive) |
| O=C(CCS(=O)(=O)c1ccc(Br)cc1)NCCc1ccc(Cl)cc1 | -2.9% (inactive) |
| O=C1C=C(c2cccc(Cl)c2O)C[C@@H](c2ccc(F)cc2)C1 | -0.6% (inactive) |
| CCOc1ncccc1C(=O)OCC(=O)Nc1cccc(S(=O)(=O)N2CCCCCC2)c1 | 1.7% (inactive) |
| CCC(=O)N(CCc1ccccc1)Cc1cc2cc(C)ccc2[nH]c1=O | -6.2% (inactive) |
| CCOc1ccc(-c2c(C)n([O-])c3c([n+]2=O)CCCC3)cc1 | 3% (inactive) |
| C=CCc1ccc(OCCOc2cccc(/C=N/n3cnnc3)c2)c(OC)c1 | -5.7% (inactive) |
| O=C(NNC(=O)c1ccc(-c2ccccc2)cc1)Nc1ccccc1 | -0.3% (inactive) |
| COc1cccc(NC(=O)C(C)Oc2ccccc2)c1 (configuration not stated) | 112% (active) |
| Cn1nnnc1SCC(=O)Nc1ccccc1C(=O)NC1CC1 | 5.5% (inactive) |
| Cc1ccc2c(c1)nnc1nnc(SCC(=O)O)n12 | -12% (inactive) |
| Nc1nnc(SCCN2C(=O)c3ccccc3S2(=O)=O)s1 | -2.1% (inactive) |
| CCOC(=O)c1cc(-c2sc(NC(=O)c3ccccc3)nc2C)n(Cc2ccccc2)n1 | 5.8% (inactive) |
| CC(O)c1nc2ccccc2n1Cc1ccc([N+](=O)[O-])cc1 (configuration not stated) | 1.9% (inactive) |
| CCN(CC)S(=O)(=O)c1ccc2nc(CSc3nnnn3-c3ccc(O)cc3)[nH]c2c1 | 0.9% (inactive) |
| COc1ccc(Cl)cc1N(CC(=O)N/N=C/c1ccc(OCC(N)=O)cc1)S(C)(=O)=O | -5.6% (inactive) |
| CCOc1ccc(N/C(N)=N/c2nc(C)c(C)c(=O)[nH]2)cc1 | -8.8% (inactive) |
| Cc1ccc(Nc2nc(Cl)c(C=O)s2)cc1 | 108% (active) |
| CCCCCCSc1ccc([C@@H]2[C@@H]3C(=O)N(CC)C(=O)[C@@H]3[C@]3(C(=O)OC)CCCCN23)cc1OC | 15.9% (inactive) |
